An excerpt weighted towards active compounds, which were near 21% of everything screened.
Pf growth 48h: inhibits P. falciparum growth in the first generation, 48 h; P. falciparum luciferase growth in erythrocytes, 48 h; Potency, µM (highest dose often 28.7 µM), for inactives: top-dose activity change, negative = inhibition, hits mostly inhibitors; 310,000 compounds, 5.9% hits; also: potency is read from the fitted curve at half-maximal effect; % is scaled to controls: 0 for no effect and ±100 for the full control effect
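A one-generation exposure of luciferase-tagged malaria parasites in RPMI 1640/Albumax erythrocyte culture, 37 C and 5% CO2. Inhibition is inferred from decreased luminescence after adding detection reagent.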
AMA1-RON2 inh: inhibitors of Plasmodium falciparum AMA1-RON2 interaction; AlphaScreen AMA1-biotinylated RON2 peptide binding; Potency, µM (highest dose often 58.2 µM), inactives show at the highest dose activity change, negative = inhibition, hits mostly inhibitors; 360,000 compounds, 0.2% hits;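 also: potency is read from the fitted curve at half-maximal effect; 0% = vehicle wells and -100% = peptide control; nearly all actives have a fitted effect of over 45% in size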
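AMA1 (3D7) with his tag at 25 nM final met compounds first, then biotinylated RON2 peptide at 25 nM; detection used donor plus acceptor beads, 10 µg/mL apiece, read by AlphaScreen after 30 min at room temperature.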
Shiga toxin inh: Shiga toxin inhibition | Vero cells, Shiga toxin protein synthesis inhibition reporter | 290,000 compounds, 9.2% hits | AID 2315 | inhibition, % at 38.7 µM; in the data active = inhibition mostly above about 28%, no sharp cut-off; inactive = mostly below about 43%; also: 0% is about no effect
HCV inhibitor: inhibitors of hepatitis C virus infection. Potency, µM (top dose mostly 41.8 µM), without a hit: at the highest dose activity change, negative = inhibition, actives largely listed as inhibitors. 340,000 compounds, 3.4% hits. Huh7.5.1 HCVcc-Cre infection, luciferase reporter, 44 h; also: potency is read from the fitted curve at half-maximal effect; % is scaled to controls: 0 for no effect and ±100 for the full control effect
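After 44 h co-culture of compound, cells and HCVcc-Cre (~0.5 moi), substrate is added for 15 min at room temperature and luciferase measured over 15 sec. Cells were seeded at 1,000/well and pre-cultured 4 h.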
Cycloheximide cs: counter-screen for Shiga toxin inhibitors: cycloheximide protein synthesis inhibition | AID 2314 | max response, % | cell reporter, cycloheximide protein synthesis inhibition counterscreen | 300,000 compounds, 12% hits; in the data active = max response mostly above about 13%, no sharp cut-off; inactive = mostly below about 14%; also: read at 38.3 µM for the half of the compounds with a filed dose; 0% is about no effect
Pf growth 96h: P. falciparum growth inhibition at 96 hour, primary screen for plastid delayed-death inhibitors; P. falciparum luciferase reporter growth, 96 h; Potency, µM (doses to about 28.7 µM), for inactives: at the highest dose activity change, negative = inhibition, actives largely listed as inhibitors; 320,000 compounds, 6.9% hits; AID 504834; also: potency is read from the fitted curve at half-maximal effect; % is scaled to controls: 0 for no effect and ±100 for the full control effect
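Luminescence readout: decreased luciferase signal marks inhibited growth of reporter-expressing P. falciparum in infected red cells (2% hematocrit, 0.05% parasitemia final), exposed to compound two generations (96 h, 37 C, 5% CO2).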
Numbers without * were called inactive; i = inactive; ? = inconclusive; / = no result shown; [ ] = another dose, or the depositor's remark. Unless noted, calls follow the shape of the dose curve; as a rule, active = well fitted curve in the direction sought with a large enough effect; inconclusive = small, poorly fitted or top-dose-only effect, or another doubt; inactive = no such curve, though single readings can be large; an effect the other way counts as inactive or inconclusive.

SMILES	Pf growth 48h	AMA1-RON2 inh	Shiga toxin inh	HCV inhibitor	Cycloheximide cs	Pf growth 96h
CC(C)c1nnc(NC(=O)c2ccc3c(c2)OCO3)s1	91.0%	-3.6%	125.2*	-1.0%	39.9*	-2.9%
Cc1ccc(C)c(OCC(O)CN2C(C)CCCC2C)c1 (centres undefined)	?	-12.0%	4.6	12.6µM*	0.6	/
COc1ccc(-n2c(C)cc(/C=C3\SC(=S)N(Cc4ccco4)C3=O)c2C)cc1	?	-28.5%	-5.0	?	-2.0	-2.4%
COCc1nnc(NC(=O)c2ccc(S(=O)(=O)N3CCCc4ccccc43)cc2)o1	?	110.0%	-8.4	12.6µM*	6.5	?
O=C1NC2(CCCC2)C(=O)N1CC(=O)N(Cc1ccccc1)c1ccccc1	?	-1.8%	/	18.4%	/	3.3%
O=C(CSc1nc2nn(-c3ccccc3)c(=O)c-2c2n1CCCCC2)Nc1ccc(F)c(F)c1	/	-8.9%	/	?	/	/
c1ccc(COc2cccc(-c3cc4nc(NCCc5ccncc5)ccn4n3)c2)cc1	/	-2.6%	/	/	/	/
NS(=O)(=O)c1ccc(CNC(=S)Nc2cc(S(=O)(=O)N3CCOCC3)ccc2Cl)cc1	/	2.9%	/	3.2%	/	/
Cc1cnc(C(=O)Nc2ccc(F)c(F)c2)cn1	131.0%	11.4%	55.4*	-5.2%	20.7*	-7.9%
Cc1ccc(C)c(Cn2c3ccccc3c3cnn(CC(=O)NCCCN4CCOCC4)c(=O)c32)c1	13.1µM*	10.7%	-10.6	-23.7%	-4.8	?
CCOC(=O)C(C)n1cnc2sc3c(c2c1=O)CCC3 (centres undefined)	-19.6%	-11.4%	-11.3	-1.1%	-6.8	?
CS(=O)(=O)c1ccc(Cl)c(NC(=O)COC(=O)CCCN2C(=O)c3cccc4cccc(c34)C2=O)c1	-16.8%	15.5%	/	7.5%	/	18.5%
O=C(C1CC1)N1CCc2cc(Br)cc(S(=O)(=O)N3CCOCC3)c21	5.22µM*	2.3%	11.8	-13.2%	-1.3	37.2%
CCCCNC(=O)C1(C)CCN1C(=O)c1ccc(F)cc1Cl (centres undefined)	/	14.6%	/	/	/	/
CCOC(=O)C1=C(N)OC2=C(C(=O)CC(C)(C)C2)C1c1ccc(CC)s1 (centres undefined)	23.7%	-25.4%	44.3	-27.7%	28.0	4.15µM*
COc1ccccc1N1CCN(C(=O)c2cc(-c3cccc(Cl)c3)on2)CC1	38.5%	24.7%	-15.6	?	-4.9	5.4%
O=C(Cc1ccc([N+](=O)[O-])cc1)Nc1ccc(Br)cn1	-14.0%	13.3%	-6.5	-15.0%	1.8	?
Cc1cc2oc(=O)cc(CN3CCN(S(=O)(=O)/C=C/c4ccccc4)CC3)c2cc1C	10.4µM*	-0.8%	1.6	?	4.7	?
Cc1cc(N/C=C/C(=O)c2ccccc2)ccc1Br	224.5%	-3.8%	56.1*	-2.7%	36.5*	?
Cc1ccc(S(=O)(=O)N2CCCC(c3nnc4n3-c3ccccc3SC4)C2)cc1 (centres undefined)	0.0%	-3.3%	-6.2	-29.6%	-1.8	13.1µM*
O=C(N/C(=C\c1cn(-c2ccccc2)nc1-c1ccccc1)C(=O)N1CCOCC1)c1ccccc1	34.3%	/	4.5	0.4%	-1.8	24.5%
O=S(=O)(NNc1ncc(C(F)(F)F)cc1Cl)c1ccc(F)cc1F	/	97.1%	/	10.4%	/	/
O=C(Nc1cccnc1)Nc1cc(Cl)cc(Cl)c1	?	-8.3%	-1.1	?	0.6	?
Cc1ccc(SCc2ccc(C(=O)N3CCCCC3)cc2)cc1	46.5%	-1.9%	59.1*	0.5%	28.5*	i
CCOC(=O)Nc1ccc2c(c1)C(=NNC(=S)NC)c1ccccc1-2	/	68.7%	/	/	/	/
Cc1cc2[nH]c(=O)cc(-c3ccccc3)n2n1	17.1%	46.8%	47.2	3.0%	16.6*	-10.3%
COc1ccccc1NC(=S)N(CCc1nc2cc(C)c(C)cc2[nH]1)Cc1cccnc1	10.4µM*	1.8%	16.2	?	-1.7	?
Cc1ccc(NC(=O)CSCC(=O)NCCc2ccccc2)cc1	?	-1.2%	-3.8	6.8%	1.7	52.2%
CCC(C)[C@H](NC(=O)c1cc2cc(Cl)ccc2n1C)C(=O)N1CCC(C(=O)O)CC1 (some centres undefined)	3.6%	-4.5%	-6.2	1.9%	9.0	21.8%
